Screening data as filed in PubChem.
Most compounds without a hit are left out; they make up all but 13% or so of the library.
Pf growth 48h – P. falciparum growth inhibition at 48 hours (one generation) | Potency, µM (series often up to 28.7 µM), inactives show at the top dose activity change, negative = inhibition, most hits filed as inhibitors | P. falciparum luciferase growth in erythrocytes, 48 h | 5.9% of 310,000 active; note: potency is the fitted concentration of half-maximal effect
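Read-out is firefly luciferase luminescence from an integrated reporter in P. falciparum, so falling signal marks reduced parasite growth. Infected erythrocytes were at 2% hematocrit and 0.1% parasitemia (final) in Albumax-supplemented RPMI 1640.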
HCV inhibitor – HCV inhibition; 3.4% of 340,000 active; Huh7.5.1 HCVcc-Cre infection, luciferase reporter, 44 h; Potency, µM (highest dose often 41.8 µM), for the others: top-dose activity change, negative = inhibition, usual class: inhibitors; AID 651820; note: potency is the fitted concentration of half-maximal effect
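Infectious HCV cell culture screen: compound-treated cells (1,000/well, pre-plated 4 h) are infected with HCVcc-Cre at roughly 0.5 moi and grown 44 h. Infection is quantified by luciferase signal after 15 min substrate incubation at room temperature.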
Pf growth 96h – P. falciparum growth inhibition at 96 hour, primary screen for plastid delayed-death inhibitors; AID 504834; Potency, µM (titrated, usually from 28.7 µM), for inactives: top-dose activity change, negative = inhibition, usual class: inhibitors; 6.9% of 320,000 active; P. falciparum luciferase reporter growth, 96 h; note: potency is the fitted concentration of half-maximal effect
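Two-generation exposure (96 h) targets delayed-death phenotype. Reporter parasites carrying integrated firefly luciferase, in red cells at 2% hematocrit and 0.05% parasitemia final, kept at 37 C, 5% CO2; luminescence loss indicates inhibition.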
HCMV inh – inhibitors of human cytomegalovirus. HFF cells, HCMV-luciferase reporter, 72 h; active compounds read low. activity change, negative = inhibition, % at 57.5 µM. AID 1259415. 4.5% of 410,000 active; in the data active = activity change below about -60%; inconclusive = no clear call, values can overlap the other calls; inactive = above about -39%
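Two-dose cell screen: HFF monolayers treated with compounds and infected with luciferase-expressing HCMV at 1 PFU/cell, 72 h at 37C, then lysed for luciferase measurement.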
Numbers without * were called inactive; ? = inconclusive; · = no result shown. Unless noted, calls come from the whole dose curve; as a rule, active = well fitted inhibition curve with a large enough effect; inconclusive = small, poorly fitted or top-dose-only effect, or another doubt; inactive = no such curve, though single readings can be large or run the other way. % is set by controls: 0 for no effect and ±100 for the full control effect.

SMILES | Pf growth 48h | HCV inhibitor | Pf growth 96h | HCMV inh
CSc1n[nH]c(-c2sccc2OCc2ccc(C)cc2)n1 | ? | ? | 4.1µM* | -18
CCCC[C@@H]1CNCCN1CCc1cc(C(F)(F)F)cc(C(F)(F)F)c1 | ? | ? | ? | 32
O=C(CSc1nc2c([nH]c3ccccc32)c(=O)n1-c1cccc(C(F)(F)F)c1)N1CCCC1 | · | · | · | -2
O=C(c1cccc(S(=O)(=O)NCc2ccccc2)c1)N1CCN(c2ccccc2Cl)CC1 | · | 11µM* | · | 37
CCCN(Cc1ccc(N(CC)CC)cc1)CC1CC1 | 12µM* | 10µM* | 1.5µM* | -66*
O=C(N/N=C/c1ccc(O)c(O)c1O)/C(=C/c1ccc([N+](=O)[O-])cc1)NC(=O)c1ccccc1 | · | 6.3µM* | 9.3µM* | 23
O=C(CN1CCN(c2ccccc2)CC1)Nc1ccc(OCc2ccccc2)cc1 | 6% | 11µM* | 27% | ·
Cc1ccc(-n2nc(CO)c(C(=O)NCCCCc3ccccc3)n2)cc1C | · | · | · | -20
C/C(=C\c1ccc(Br)cc1)C(=O)c1c(C)cc(C)[nH]c1=O | 15% | -3% | 10µM* | -3
CC(=O)NNC(=O)CCn1c2c(c3ccccc31)CCCC2 | -12% | -25% | 87% | 2
Cc1ccc(/C=C/C(=O)c2c(C)cc(C)[nH]c2=O)cc1 | ? | ? | ? | -98*
COc1ccc(/C=C/C(=O)Nc2nc3n(n2)C(c2ccc(F)cc2)C=C(c2ccccc2)N3)cc1 (centres undefined) | · | · | · | -20
COc1ccc(C(=O)O/N=C(\N)c2ccccn2)cc1 | -91% | 4% | -20% | ?
COc1ccc(C(=O)NNC(=O)CSc2nnnn2-c2cc(OC)cc(OC)c2)cc1 | 29% | 11µM* | ? | 8
CCCCc1c(-c2ccc(F)cc2)ncn1CCc1ccccc1OC | · | · | · | -62*
S=C(NCCc1ccccc1)N1CCCC1 | · | 7% | · | 6
O=C(CCNC(=O)C1CCN(S(=O)(=O)c2ccc(F)cc2)CC1)NCc1ccc(Cl)cc1 | 12% | 2% | 30% | -11
COc1ccccc1-c1sc2ccccc2c1-c1ccccc1OC | 13µM* | ? | 2.6µM* | -5
Cc1ccc(C)n1-c1c(C(=O)NCCC(C)C)sc2ncccc12 | · | · | · | 18
COc1cc(C(=O)NCc2ccc(S(N)(=O)=O)cc2)ccc1OCC(=O)Nc1cccc(C(F)(F)F)c1 | 10% | ? | -17% | -21
COc1ccc(-c2cc(C(F)(F)F)n3nc(C(=O)Nc4cc(C)ccc4C)cc3n2)cc1 | · | · | · | 15
O=C(CCc1ccccc1)NC(NC(=S)Nc1ccc(Br)cc1)C(Cl)(Cl)Cl (centres undefined) | ? | 2µM* | · | -14
Cc1sc2nc(CSc3ccccc3)nc(N3CCC(C(N)=O)CC3)c2c1C | ? | ? | 12µM* | 1
O=C(NCCc1ccccc1)C1CCC(CNc2c(N3CCCCC3)c(=O)c2=O)CC1 (centres undefined) | -21% | -1% | 12µM* | 13
N#C/C(=N/Nc1ccc(OC(F)(F)F)cc1)C(N)=S | 6.6µM* | ? | 1.7µM* | -98*
SMILES | Pf growth 48h | HCV inhibitor | Pf growth 96h | HCMV inh
CCN=C1SC(C(=O)Nc2ccccc2)CC(=O)N1CC (centres undefined) | 2% | -10% | · | -1
O=C(COCc1cc(-c2cccs2)on1)NCc1ccccc1Cl | · | · | · | 1
CCCCN1/C(=C/c2cccc[n+]2C)Sc2cc(NC(C)=O)ccc21 | 4.1µM* | -7% | 11% | 4
CC(C)Cn1c(C(C)C)nc([N+](=O)[O-])c1Sc1ccc(Cl)cn1 | 9.3µM* | ? | 9.3µM* | -4
Cc1ccc(NC(=O)CN2C(=O)CSc3ccc(S(=O)(=O)N(C)C)cc32)cc1C | · | · | · | 1
CCOc1ccccc1NC(=O)CN1C=NS(=O)(=O)c2ccccc21 | · | · | · | 2
COc1ccc(C(C)(NC(C)=O)c2nc(-c3ccccc3OC)cs2)cc1 (centres undefined) | · | · | · | -9
COc1cc(C(=O)Nc2ccc(S(=O)(=O)Nc3cc(C)on3)cc2)cc(OC)c1OC | 1% | -15% | -9% | -1
Cc1ccc(CCNC(=O)c2ccc3c(c2)c(C)c(C)n3Cc2ccccc2)cc1 | · | · | · | 0
COc1ccc2c3c([nH]c2c1)C1(NCC3)C(=O)Nc2ccccc21 (centres undefined) | ? | -5% | ? | -3
COc1cc(OC)cc(C(=O)NCC(=O)N2CCN(c3ccc(O)cc3)CC2)c1 | -5% | 21% | ? | 12
O=[N+]([O-])c1ccc(-c2nc(C(Cl)Cl)c3ccccc3n2)cc1 | ? | 2µM* | ? | -102*
COc1cccc(NC(=O)CSc2ncc3c(n2)-c2ccc(Cl)cc2N(C)S3(=O)=O)c1 | · | · | · | 14
COc1cc(C2SCC(=O)N2c2nnc(C34CC5CC(CC(C5)C3)C4)s2)cc(OC)c1OC (centres undefined) | 15µM* | 12% | 0% | ?
CC(C)CCNC(=O)c1c(CSc2ccccc2)noc1C(=O)NCc1ccccc1 | ? | 14% | 13µM* | -7
CCCOc1ccc(CSC2=NCCN2)cc1[N+](=O)[O-] | 15µM* | 3% | ? | -20
N#Cc1c(N)oc(-c2cccs2)c1-c1cccs1 | 9.3µM* | 4% | 13µM* | 38
O=[N+]([O-])c1nn(-c2ccccc2)n(O)c1=NC1CCN(Cc2ccccc2)CC1 | ? | 2µM* | ? | ?
CCN(C(=O)COC(=O)c1cc(-c2ccccc2)nc2c1c(C)nn2-c1ccc(C)cc1)C1CCS(=O)(=O)C1 (centres undefined) | 10% | ? | 42% | 21
COc1ccccc1CC(=O)Nc1ccc2nc(Nc3cccc(C(F)(F)F)c3)cc(C)c2c1 | · | · | · | -67*
Cc1sc2ncn(CC(=O)Nc3cccc(C(F)(F)F)c3)c(=O)c2c1S(=O)(=O)N1CCC(C)CC1 | · | · | · | -4
Cc1nc(Nc2ccc(F)cc2)[nH]c(=O)c1CCC(C)C | 5.9µM* | 4% | · | -18
CC(CCc1ccco1)NC(=O)c1cc2c(-c3ccccc3F)nn(C)c2s1 (centres undefined) | · | 18µM* | ? | 23
CCNC(=O)NC(=O)CSc1ccc(S(=O)(=O)N2CCCCC2)cn1 | ? | -29% | 5.2µM* | -3
Cc1ccc(C(=O)CSc2nnc(CNc3nc(-c4ccccc4)cs3)n2C)cc1 | ? | -18% | 13µM* | ?
SMILES | Pf growth 48h | HCV inhibitor | Pf growth 96h | HCMV inh
O=C(/C=C/c1ccccc1)NC(=S)NNC(=O)c1cnccn1 | -12% | ? | 0% | -98*
COc1ccc(N(C(=O)c2cccc(C)c2)S(=O)(=O)c2ccc3c(c2)n(C)c(=O)n3C)cc1 | · | · | · | 14
Cc1ccc(N2CC(C(=O)Nc3ccc(N(C)C)cc3)CC2=O)cc1C (centres undefined) | 5% | ? | 8.3µM* | 61
O=c1c2sc3ccccc3c2n(Cc2ccccc2F)c(=O)n1CCc1ccccc1 | · | · | · | 28
CCN1C(=O)/C(=C2/C(=O)N3c4c(cc(OC(C)=O)cc42)C(C)=CC3(C)C)SC1=S | 12% | 13% | 32% | 7
CCOC(=O)CC(=O)CSc1nc(C)cc(C)c1C#N | 26% | 5% | -21% | 0
Cc1ccc(NC(=O)CSc2nc3ccccc3n2CC(=O)N(C)C2CCCCC2)cc1C | · | · | · | -14
CCN(CC)CCC#CC1(O)c2ccccc2-c2ccccc21 | -10% | -15% | 3.3µM* | -16
